Results filed as inconclusive are left out. Active and inactive are the calls of the source. Calls follow the shape of the dose curve; as a rule, active = well fitted inhibition curve with a large enough effect; inconclusive = small, poorly fitted or top-dose-only effect; inactive = flat fitted curve, though single readings scatter.
Potency is read from the fitted curve at half-maximal effect.

The assay has as its system W2. The experiment in a line: qHTS profiling for inhibitors of Plasmodium falciparum proliferation (AID 504749). Also: nearly all actives have a fitted effect of over 60% in size. The conditions noted are these: P. falciparum in erythrocytes, SYBR Green DNA, 72 h; series mostly up to 28.7 µM. The source says:
NIH National Institute of Allergy and Infectious Diseases [NIAID] NIH Chemical Genomics Center [NCGC] MLPCN Grant: None Assay Provider: Xinzhuan Su, NIAID NCGC Assay Overview: Plasmodium falciparum is a virulent malarial parasite that kills 1-2 million people worldwide each year. Transmitted by mosquitoes, the sporozoite form of the parasite enters the blood stream to infect hepatocytes, where they become merozoites that infect red blood cells (erythrocytes). Within erythrocytes, merozoites begin a […] cycle of growth and division, after which the parasite is released to infect new red blood cells. Gametocytes, which form within erythrocytes as well, circulate in the bloodstream and are ingested by the mosquito, thereby completing the life cycle. To profile malarial isolates for differential chemical responses and to identify inhibitors of malarial growth, an assay that measures P. falciparum growth and replication within erythrocytes was employed. This assay uses a DNA binding fluorescent dye (SYBR Green) to detect parasite DNA following cell lysis. Because mature erythrocytes lack DNA, only Plasmodium-derived DNA is detected.
NCGC Assay Protocol Summary: The SYBR Green viability assay was adapted from a method described previously (Plouffe et al., 2008). For screening 3 ul culture medium was dispensed into 1536 well black clear bottom plates (Aurora Biotechnologies) using a Multidrop Combi (Thermo Fisher Scientific Inc.), 23 nL compounds in DMSO were added by a pin tool (Kalypsys), and 5 ul of erythrocytes infected with P. falciparum (0.3% parasitemia, 2.5% hematocrit final concentration) were added. The plates were incubated at 37 C in a humidified incubator in 5% CO2 for 72 h, and 2 ul lysis buffer (20 mM Tris HCl, 10 mM EDTA, 0.16% saponin, 1.6% triton X, 10X SYBR Green I supplied as 10,000X […] by Invitrogen) was added to each well. The plates were mixed for 25 sec with gentle shaking and incubated overnight at room temperature in the dark. The following morning, fluorescence intensity at 485(14) nm excitation and 535(25) nm emission wavelengths was measured on an EnVision (Perkin Elmer) plate reader. Plate reads were normalized relative to the control inhibitor (0.29 uM artemisinin) and vehicle (DMSO) wells present on each plate and then corrected by an algorithm using vehicle-only control plates at the beginning and end of the compound plate stack.
`Nc1c2ccccc2nc2ccccc12`: the Potency was 8.49 µM (active). As for `CC(NCCC(c1ccccc1)c1ccccc1)c1ccccc1` (configuration not stated), the figure is 4.26 µM (active); as for `Nc1ccc2cc3ccc(N)cc3nc2c1`, 7.57 µM (active); as for `O=C(Nc1ccc(Cl)cc1)Nc1ccc(Cl)c(Cl)c1`, 3.01 µM (active). Under `CN1CCC(Nc2ncc3ncnc(Nc4ccc(F)c(Cl)c4)c3n2)CC1` stands 5.36 µM (active). As for `O=S(=O)(O)c1ccc2nc(-c3ccccc3)[nH]c2c1`, the entry is “inactive”; as for `CCCCCCCCCCCCCC[N+](C)(C)C`, 4.26 µM (active); as for `Nc1ncnc2nc[nH]c12`, “inactive”. `CN1CCCN(C(c2ccccc2)c2ccc(Cl)cc2)CC1` (configuration not stated): the Potency was 1.2 µM (active). Under `O=[N+]([O-])c1ccc(O)c2ncccc12` stands 10.7 µM (active); under `CCCCCCCCCCCCCCCC[N+](C)(C)Cc1ccccc1`, 4.26 µM (active). As for `CCCCCCCCCCCCCCCC[n+]1ccccc1`, the figure is 1.51 µM (active).

The record behind these values is PubChem BioAssay (NCATS).
